From PubChem BioAssay (NCI)
About 79,000 compounds went through this panel and 15% of them were active in at least one assay; those are over-represented in the sample as a whole. Active and inactive are the calls of the source. Rule as the data show it: active = growth inhibition above about 70%; inactive = the rest.

Columns and labels:
[1] = NCI Yeast Anticancer Drug Screen. Data for the rad50 strain (AID 155);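 also: 0% = growth of vehicle-only cultures of the same strain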; conditions: S. cerevisiae rad50 strain growth inhibition; at 50.0 µM; active compounds read high
How it was run: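 Genetically altered yeast (DNA repair pathway); compound treatment; growth inhibition vs vehicle ctrl.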

[2] = NCI Yeast Anticancer Drug Screen. Data for the mec2-1 strain (AID 157); conditions: S. cerevisiae mec2-1 strain, at 50.0 µM, active compounds read high
How it was run: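 Yeast mec2-1 mutant treated with compound. Readout: growth inhibition vs vehicle controls.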

[3] = NCI Yeast Anticancer Drug Screen. Data for the sgs1 mgt1 strain (AID 161);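 also: 0% = growth of cultures given vehicle only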; conditions: S. cerevisiae sgs1 mgt1 strain, at 50.0 µM, active compounds read high
How it was run: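 Genetically altered yeast, compound exposure, growth inhibition relative to vehicle.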

[4] = NCI Yeast Anticancer Drug Screen. Data for the cln2 rad14 strain (AID 165);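 also: 0% = growth equal to vehicle treated cultures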; conditions: S. cerevisiae cln2 rad14 strain, at 50.0 µM, active compounds read high
How it was run: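 cln2 rad14 yeast strain; compound exposure; growth inhibition read vs vehicle controls.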

[5] = NCI Yeast Anticancer Drug Screen. Data for the bub3 strain (AID 167); conditions: S. cerevisiae bub3 mutant strain, at 50.0 µM, active compounds read high
How it was run: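 Yeast carrying a defined mutation is treated with each compound, and growth is compared with that of vehicle-exposed cells to give inhibition.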

[6] = NCI Yeast Anticancer Drug Screen. Data for the mlh1 rad18 strain (AID 175); conditions: S. cerevisiae mlh1 rad18 strain growth inhibition; at 50.0 µM; active compounds read high
How it was run: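 Yeast w/ defined DNA-repair lesions; compound exposure; growth vs vehicle controls → % inhibition.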

Measured: growth inhibition

O=P1(C(c2ccccc2)c2ccccc2)OC2CC(Cl)CC(C2)O1 (configuration not stated)
inactive: [1] 4.9% | [2] -1.85% | [3] -6.9% | [4] -46.8% | [5] 0.25% | [6] -11.9%

CC(C)(C#N)OC(=O)c1cc([N+](=O)[O-])cc([N+](=O)[O-])c1
inactive: [1] 8.55% | [2] 4.45% | [3] 13.1% | [4] -14.9% | [5] -9.55% | [6] -2.1%

CS(=O)(=O)c1nc2ncnc(N)c2[nH]1
inactive: [1] -6.2% | [2] -18.1% | [3] -6.3% | [4] -22.4% | [5] -27.1% | [6] -4.75%

O=C1Cc2c(-c3cccs3)cc(-c3ccccc3)nc2-c2ccccc2N1
inactive: [1] 0% | [2] -3.9% | [3] 3.4% | [4] 18.2% | [5] -4.75% | [6] 7.85%

CCSC1=C(SCC)C(=O)C(SCC)=C(SCC)C1=O
inactive: [1] -1.25% | [2] 16.1% | [3] 13.9% | [4] -22.4% | [5] -1.65% | [6] 15.4%

CC1(C)CNC(=O)C2(C=NC(C)(C)CNC(=O)C3(C=N1)CCCO3)CCCO2 (configuration not stated)
inactive: [1] -10.2% | [2] -5.6% | [3] -36.2% | [4] -8.55% | [5] -17.6% | [6] -11.2%

N#Cc1c2ccccc2cc2c1ccc1ccccc12
inactive: [1] 6.95% | [2] 17.1% | [3] 15.8% | [4] -4.45% | [5] 11.9% | [6] 17.1%

Cc1ccc(/C=C/c2ccc3ccccc3c2)cc1
inactive: [1] -6.6% | [2] -9.3% | [3] 9.05% | [4] -14.6% | [5] -4.8% | [6] -3.85%

CS(=O)(=O)OC1C(OC(=O)c2ccccc2)COC(OCc2ccccc2)C1OS(C)(=O)=O (configuration not stated)
inactive: [1] -5.4% | [2] 13.2% | [3] -11.9% | [4] -13.3% | [5] 5.35% | [6] 5.7%

CCC(=O)Oc1ccccc1C(C)C
inactive: [1] 9.8% | [2] -14.6% | [3] 1.9% | [4] 8.55% | [5] -6.25% | [6] 12.2%

O=C(N/N=C/c1ccccc1)C1CC1
inactive: [1] 9.35% | [2] -10.2% | [3] 10.2% | [4] 8% | [5] 9.35% | [6] 1.85%

Cc1ccc(S(=O)(=O)N/N=C/c2cc([N+](=O)[O-])cc(I)c2O)cc1
inactive: [1] 2.35% | [2] -3.6% | [3] -4.5% | [4] -50.4% | [5] -10.6% | [6] 4.2%

CCOC(=O)C1=C(Nc2ccc(F)cc2)C(=O)N(CC)C1
inactive: [1] 1.3% | [2] -15.3% | [3] 24.4% | [4] -6.45% | [5] 19.9% | [6] 21.4%

O=S(=O)(c1ccccc1)c1ccc(CI)cc1
inactive: [1] 15.8% | [2] 19.9% | [3] 5.05% | [4] 17.4% | [5] 13.7% | [6] 9.05%

Cn1nc2ccc([N+](=O)[O-])cc2[n+]1[O-]
inactive: [1] 28.4% | [2] -2.45% | [3] -2.8% | [4] -19.4% | [5] 0.05% | [6] -17.2%

COC(=O)C(=O)C(C(=O)C(=O)Nc1ccccc1[N+](=O)[O-])c1nc2ccc([N+](=O)[O-])cc2[nH]c1=O (configuration not stated)
inactive: [1] 17.8% | [2] 15.2% | [3] 5% | [4] 26.6% | [5] 27.8% | [6] 20.7%

O=C(NCc1ccncc1)Nc1ccc(Cc2ccc(NC(=O)NCc3ccncc3)cc2)cc1
inactive: [1] -8.05% | [2] -19.1% | [3] 0.2% | [4] 15.3% | [5] 3.5% | [6] 4.25%

C/C(=C\CC1C(=O)N(c2ccccc2)N(c2ccccc2)C1=O)CO
inactive: [1] -10.9% | [2] -32.2% | [3] -29.9% | [4] -18.2% | [5] -28.6% | [6] -11.9%

CCC(=O)C(C)C(=O)N(CC(C)C)CC(C)C (configuration not stated)
inactive: [1] -12.7% | [2] -6.85% | [3] -5.3% | [4] -11.8% | [5] -0.2% | [6] -19.8%

O=C(Cc1nc2ccccc2[nH]c1=O)c1cccnc1
inactive: [1] -0.5% | [2] 8.25% | [3] 13.2% | [4] 1.55% | [5] -4.75% | [6] 16.3%

COC(=O)c1ccc(C(=O)c2ccc(OC)cc2OC)cc1
inactive: [1] -0.1% | [2] -4.05% | [3] -0.85% | [4] -58.8% | [5] 4.15% | [6] -17.4%

Cc1ccc(/C(C#N)=C/c2ccccc2)cc1
inactive: [1] 32.8% | [2] 26.4% | [3] 21% | [4] 19.6% | [5] 18.8% | [6] 9.65%

CCCCCCC(C(=O)O)C(=O)O
inactive: [1] -20.8% | [2] -15.4% | [3] 23.6% | [4] 13.2% | [5] 1.15% | [6] -5.6%

N#Cc1cccc(N2C(=O)c3c(c(-c4ccccc4)c(-c4ccc(Sc5ccc(-c6c(-c7ccccc7)c7c(c(-c8ccccc8)c6-c6ccccc6)C(=O)N(c6cccc(C#N)c6)C7=O)cc5)cc4)c(-c4ccccc4)c3-c3ccccc3)C2=O)c1
inactive: [1] -48.6% | [2] -44.2% | [3] -41% | [4] -14.8% | [5] -68.8% | [6] -60.8%

c1ccc(-c2cc3nncc(-c4ccccc4)n3n2)cc1
inactive: [1] -14.9% | [2] -9.95% | [3] -7.65% | [4] 13.9% | [5] 13.3% | [6] 3.55%

CCCCS(=O)CC(CO)NC(=O)/C=C/c1c(C)[nH]c(=O)[nH]c1=O (configuration not stated)
inactive: [1] 12.9% | [2] 22.8% | [3] 12.8% | [4] 22.1% | [5] -3.25% | [6] 33.9%

C/C(=C/C(=O)O)c1ccccc1
inactive: [1] 10.7% | [2] -14.4% | [3] 2.2% | [4] -19.6% | [5] -15.3% | [6] -1.95%

CCOc1snc(C(Cl)(Cl)Cl)c1Cl
inactive: [1] 9.7% | [2] 15.3% | [3] 5.05% | [4] 18% | [5] 22.3% | [6] 8.2%

CC(=O)N(C(C)=O)c1ccc2c3c(cccc13)CC2
inactive: [1] 0% | [2] -3.9% | [3] 2.6% | [4] -19.1% | [5] 8.1% | [6] -1.2%

Fc1ccc(CSC(=S)Nc2ccc(I)cc2)cc1
active: [1] 98.8% | [2] 99.2% | [3] 99.2% | [4] 99.2% | [5] 98.7% | [6] 99%

Cc1ccc2ccccc2c1CC(=O)NN
inactive: [1] 6.6% | [2] -26.8% | [3] -0.6% | [4] -25.2% | [5] 6.9% | [6] -8.95%

CCCCCCCCCCCCCC(N)=O
inactive: [1] -30.8% | [2] -46.5% | [3] -18.2% | [4] 4.85% | [5] -28.7% | [6] -18%

CC(=O)NC(CSCN(C)c1nc(N(C)C)nc(N(C)C)n1)C(=O)O (configuration not stated)
inactive: [1] 7.5% | [2] -3.45% | [3] 2.95% | [4] 5.6% | [5] 8.2% | [6] 13.8%

N#C/C(=C\c1ccccc1Cl)C(N)=S
inactive: [1] 10.6% | [2] 11.2% | [3] 1.15% | [4] 8% | [5] -27.4% | [6] 6.05%

CC(=O)N(C)Cc1c(O)ccc2ccccc12
inactive: [1] -7.25% | [2] -21.2% | [3] -9.9% | [4] -9.4% | [5] -2.25% | [6] 12.7%

CC1CCC23C1CC(CC(=O)C2(C)O)C3(C)C (configuration not stated)
inactive: [1] 4.75% | [2] 6% | [3] 5.2% | [4] -49.4% | [5] -21.1% | [6] 5.05%

O=c1[nH]cnc2c1ncn2CCc1ccc([N+](=O)[O-])cc1[N+](=O)[O-]
inactive: [1] 3% | [2] -6.15% | [3] 9.4% | [4] -54.9% | [5] -15.1% | [6] -7.95%

O=C(OC1CC2CCC23CCC13)c1ccccc1 (configuration not stated)
inactive: [1] -1.35% | [2] 6.1% | [3] 10.2% | [4] -7.6% | [5] -37.5% | [6] -18.9%

O=NN(CCCl)C(=O)Oc1ccc2ccccc2c1
inactive: [1] 29.4% | [2] -9.35% | [3] 16.1% | [4] -24.8% | [5] 6.2% | [6] -0.5%

CC1(C)OC(=C(C#N)C#N)C(C#N)=C1/C=C/c1ccncc1
inactive: [1] 25.7% | [2] 29.4% | [3] 19.8% | [4] 18.2% | [5] 31.5% | [6] -2.45%

O=C(O)c1nc(-c2ccccc2)[nH]c1C(=O)O
inactive: [1] 20.5% | [2] 5.6% | [3] 12.8% | [4] -15.8% | [5] 30.6% | [6] 24.4%

C/C(=N\O)C(=O)c1cccc([N+](=O)[O-])c1
inactive: [1] 12% | [2] 8.3% | [3] 15.4% | [4] 2.75% | [5] -7.45% | [6] 27.1%
